This experiment concerns the target Mucolipin-3 (Homo sapiens) (UniProt Q8TDD5). As to the kind of experiment: activators of mucolipin-3 and mucolipin-2 – cell-based, patch clamp, Fura-2 profiling panel (AID 2116). The note with it: HEK293 cells expressing TRPML3-YFP, TRPML3 Fura-2 Imaging; Fura-2 340/380 ratio change, at 10 µM, stronger effect = higher value. For orientation: The patch-clamp technique gives a direct electrical read-out from membranes.

Structures are written as SMILES. Activity calls are given as the source filed them. How the calls were made is not given here.

Sequence of Mucolipin-3 (Homo sapiens) (Q8TDD5 whole entry, looked up): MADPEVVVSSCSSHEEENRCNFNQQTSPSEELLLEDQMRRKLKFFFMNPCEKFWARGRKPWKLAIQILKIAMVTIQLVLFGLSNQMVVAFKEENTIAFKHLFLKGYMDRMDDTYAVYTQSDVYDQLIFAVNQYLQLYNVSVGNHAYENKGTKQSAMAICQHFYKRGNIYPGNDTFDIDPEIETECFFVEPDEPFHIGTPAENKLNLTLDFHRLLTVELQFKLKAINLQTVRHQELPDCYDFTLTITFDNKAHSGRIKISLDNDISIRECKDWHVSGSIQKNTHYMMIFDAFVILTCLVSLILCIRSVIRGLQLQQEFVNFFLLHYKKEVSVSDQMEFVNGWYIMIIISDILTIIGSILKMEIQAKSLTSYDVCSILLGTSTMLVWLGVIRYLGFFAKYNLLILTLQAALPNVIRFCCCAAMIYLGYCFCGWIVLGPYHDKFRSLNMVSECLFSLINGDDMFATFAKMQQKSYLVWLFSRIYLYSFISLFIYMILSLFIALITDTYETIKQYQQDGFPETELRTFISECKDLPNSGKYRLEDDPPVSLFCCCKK

Turning to `O=S(=O)(NC1CCCCC1N1CCOCC1)c1ccc(Cl)cc1` (stereo not given), the delta F ratio is 1.38 and the outcome was “active; no effect on six other TRP channels”.
Turning to `Cc1ccc(S(=O)(=O)Nc2ccccc2-c2ccccc2)cc1`, the delta F ratio came out at 0.51 and the outcome is “active; no effect on six other TRP channels”.
Turning to `O=S(=O)(Nc1ccccc1N1CCCCC1)c1ccc(Cl)s1`, the delta F ratio amounted to 1 and the outcome is “active; no effect on six other TRP channels”.
On the same counts, the results for `Cc1ccc(N2CCN(S(=O)(=O)N3CCCCC3)CC2)c(C)c1` are 0.99 and “active; no effect on six other TRP channels”.
As to `O=S(=O)(Nc1ccccc1N1CCOCC1)c1ccc(Cl)s1`, the delta F ratio is 0.93 and the outcome was “active; no effect on six other TRP channels”.

The values are drawn from PubChem BioAssay AID2116 (The Scripps Research Institute Molecular Screening Center, 2009).
